Reference: the supplement of paper PMC12282887
± gives the standard deviation of the averaged measurements.

What was measured:
Experiment in all cases: promoter activity interaction Z-score (Lux/OD deviation from empty-vector control); higher = stronger promoter induction by the compound
[1] = system: E. coli BW25113 acrABp lux reporter
How it was run: (§1)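 In 384-well plates, 40 µl LB Lennox cultures of E. coli BW25113 with low-copy luxCDABE promoter reporters grew at 37°C. Optical density at 600 nm and light output were recorded every 30 min for 12 h, with windows of 0–8 h for wild type and 1–9 h for deletion strains, and wells under 10% of the median growth value were left out. Each value is a Z-transformed residual of growth-normalised luminescence fitted against a control.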

[2] = system: E. coli BW25113 micFp lux reporter
How it was run: as §1

[3] = system: E. coli BW25113 ompFp lux reporter
How it was run: as §1

[4] = system: E. coli BW25113 robp lux reporter
How it was run: as §1

[5] = system: E. coli BW25113 soxSp lux reporter
How it was run: as §1

[6] = system: E. coli BW25113 tolCp lux reporter
How it was run: as §1

[7] = 13.3 µg/ml, genetic background: wild type
[8] = 13.3 µg/ml, genetic background: ΔmarA
[9] = 13.3 µg/ml, genetic background: Δrob
[10] = 13.3 µg/ml, genetic background: ΔsoxS
[11] = 26.6 µg/ml, genetic background: wild type
[12] = 26.6 µg/ml, genetic background: ΔmarA
[13] = 26.6 µg/ml, genetic background: Δrob
[14] = 26.6 µg/ml, genetic background: ΔsoxS
[15] = 53.2 µg/ml, genetic background: wild type
[16] = 53.2 µg/ml, genetic background: ΔmarA
[17] = 53.2 µg/ml, genetic background: Δrob
[18] = 53.2 µg/ml, genetic background: ΔsoxS
[19] = 106.3 µg/ml, genetic background: wild type
[20] = 106.3 µg/ml, genetic background: ΔmarA
[21] = 106.3 µg/ml, genetic background: Δrob
[22] = 106.3 µg/ml, genetic background: ΔsoxS

## NCCc1c[nH]c2ccc(O)cc12 [Serotonine]
[1]; [7]
  promoter activity interaction Z-score: -0.00265 ± 0.11
[1]; [8]
  promoter activity interaction Z-score: -0.788 ± 0.29
[1]; [9]
  promoter activity interaction Z-score: -0.254 ± 0.091
[1]; [10]
  promoter activity interaction Z-score: -0.249 ± 0.17
[1]; [11]
  promoter activity interaction Z-score: 0.0217 ± 0.063
[1]; [12]
  promoter activity interaction Z-score: -0.85 ± 0.58
[1]; [13]
  promoter activity interaction Z-score: -0.276 ± 0.24
[1]; [14]
  promoter activity interaction Z-score: -0.0282 ± 0.36
[1]; [15]
  promoter activity interaction Z-score: -0.325 ± 0.06
[1]; [16]
  promoter activity interaction Z-score: -0.49 ± 0.22
[1]; [17]
  promoter activity interaction Z-score: -0.415 ± 0.17
[1]; [18]
  promoter activity interaction Z-score: -0.545 ± 0.3
[1]; [19]
  promoter activity interaction Z-score: 0.00625 ± 0.31
[1]; [20]
  promoter activity interaction Z-score: -0.338 ± 0.23
[1]; [21]
  promoter activity interaction Z-score: -0.109 ± 0.092
[1]; [22]
  promoter activity interaction Z-score: -0.397 ± 0.11
[2]; [7]
  promoter activity interaction Z-score: -0.241 ± 0.065
[2]; [8]
  promoter activity interaction Z-score: -0.0379 ± 0.032
[2]; [9]
  promoter activity interaction Z-score: -0.00374 ± 0.19
[2]; [10]
  promoter activity interaction Z-score: -0.156 ± 0.27
[2]; [11]
  promoter activity interaction Z-score: 0.00853 ± 0.19
[2]; [12]
  promoter activity interaction Z-score: 0.0453 ± 0.21
[2]; [13]
  promoter activity interaction Z-score: 0.0253 ± 0.12
[2]; [14]
  promoter activity interaction Z-score: -0.0552 ± 0.27
[2]; [15]
  promoter activity interaction Z-score: -0.712 ± 0.14
[2]; [16]
  promoter activity interaction Z-score: 0.105 ± 0.08
[2]; [17]
  promoter activity interaction Z-score: -0.0954 ± 0.018
[2]; [18]
  promoter activity interaction Z-score: -0.396 ± 0.062
[2]; [19]
  promoter activity interaction Z-score: -0.289 ± 0.23
[2]; [20]
  promoter activity interaction Z-score: 0.0717 ± 0.036
[2]; [21]
  promoter activity interaction Z-score: -0.13 ± 0.074
[2]; [22]
  promoter activity interaction Z-score: -0.339 ± 0.011
[3]; [7]
  promoter activity interaction Z-score: -0.556 ± 0.15
[3]; [8]
  promoter activity interaction Z-score: -0.881 ± 0.092
[3]; [9]
  promoter activity interaction Z-score: -0.716 ± 0.021
[3]; [10]
  promoter activity interaction Z-score: -0.309 ± 0.16
[3]; [11]
  promoter activity interaction Z-score: -0.212 ± 0.059
[3]; [12]
  promoter activity interaction Z-score: -0.69 ± 0.35
[3]; [13]
  promoter activity interaction Z-score: -1.16 ± 0.13
[3]; [14]
  promoter activity interaction Z-score: -0.158 ± 0.048
[3]; [15]
  promoter activity interaction Z-score: -0.996 ± 0.15
[3]; [16]
  promoter activity interaction Z-score: -0.794 ± 0.068
[3]; [17]
  promoter activity interaction Z-score: -0.999 ± 0.19
[3]; [18]
  promoter activity interaction Z-score: -0.802 ± 0.085
[3]; [19]
  promoter activity interaction Z-score: -0.733 ± 0.22
[3]; [20]
  promoter activity interaction Z-score: -0.818 ± 0.24
[3]; [21]
  promoter activity interaction Z-score: -0.632 ± 0.014
[3]; [22]
  promoter activity interaction Z-score: -0.689 ± 0.16
[4]; [7]
  promoter activity interaction Z-score: -0.357 ± 0.24
[4]; [8]
  promoter activity interaction Z-score: -0.786 ± 0.2
[4]; [9]
  promoter activity interaction Z-score: -0.355 ± 0.17
[4]; [10]
  promoter activity interaction Z-score: 0.188 ± 0.045
[4]; [11]
  promoter activity interaction Z-score: 0.207 ± 0.12
[4]; [12]
  promoter activity interaction Z-score: -0.465 ± 0.14
[4]; [13]
  promoter activity interaction Z-score: -0.388 ± 0.26
[4]; [14]
  promoter activity interaction Z-score: 0.275 ± 0.77
[4]; [15]
  promoter activity interaction Z-score: -0.669 ± 0.27
[4]; [16]
  promoter activity interaction Z-score: -0.144 ± 0.64
[4]; [17]
  promoter activity interaction Z-score: -0.179 ± 0.34
[4]; [18]
  promoter activity interaction Z-score: -0.554 ± 0.4
[4]; [19]
  promoter activity interaction Z-score: 0.176 ± 0.072
[4]; [20]
  promoter activity interaction Z-score: 0.574 ± 0.46
[4]; [21]
  promoter activity interaction Z-score: 0.0481 ± 0.46
[4]; [22]
  promoter activity interaction Z-score: -0.714 ± 0.32
[5]; [7]
  promoter activity interaction Z-score: -0.18 ± 0.0085
[5]; [8]
  promoter activity interaction Z-score: -0.19 ± 0.0051
[5]; [9]
  promoter activity interaction Z-score: -0.045 ± 0.2
[5]; [10]
  promoter activity interaction Z-score: -0.24 ± 0.11
[5]; [11]
  promoter activity interaction Z-score: -0.101 ± 0.061
[5]; [12]
  promoter activity interaction Z-score: -0.181 ± 0.093
[5]; [13]
  promoter activity interaction Z-score: -0.254 ± 0.35
[5]; [14]
  promoter activity interaction Z-score: -0.331 ± 0.17
[5]; [15]
  promoter activity interaction Z-score: -0.456 ± 0.097
[5]; [16]
  promoter activity interaction Z-score: -0.276 ± 0.14
[5]; [17]
  promoter activity interaction Z-score: -0.264 ± 0.11
[5]; [18]
  promoter activity interaction Z-score: -0.531 ± 0.027
[5]; [19]
  promoter activity interaction Z-score: -0.199 ± 0.16
[5]; [20]
  promoter activity interaction Z-score: -0.243 ± 0.18
[5]; [21]
  promoter activity interaction Z-score: -0.285 ± 0.11
[5]; [22]
  promoter activity interaction Z-score: -0.676 ± 0.071
[6]; [7]
  promoter activity interaction Z-score: -0.64 ± 0.46
[6]; [8]
  promoter activity interaction Z-score: -0.135 ± 0.24
[6]; [9]
  promoter activity interaction Z-score: 0.259 ± 1.6
[6]; [10]
  promoter activity interaction Z-score: -0.321 ± 0.043
[6]; [11]
  promoter activity interaction Z-score: 0.564 ± 0.026
[6]; [12]
  promoter activity interaction Z-score: -0.00904 ± 0.37
[6]; [13]
  promoter activity interaction Z-score: -0.3 ± 0.55
[6]; [14]
  promoter activity interaction Z-score: 0.737 ± 0.3
[6]; [15]
  promoter activity interaction Z-score: -0.749 ± 0.61
[6]; [16]
  promoter activity interaction Z-score: -0.0593 ± 0.84
[6]; [17]
  promoter activity interaction Z-score: -0.236 ± 1.2
[6]; [18]
  promoter activity interaction Z-score: -0.229 ± 1.1
[6]; [19]
  promoter activity interaction Z-score: -0.235 ± 0.56
[6]; [20]
  promoter activity interaction Z-score: 0.575 ± 0.063
[6]; [21]
  promoter activity interaction Z-score: -0.637 ± 0.9
[6]; [22]
  promoter activity interaction Z-score: -0.781 ± 0.14
